Source: PubChem
A selection: hits, their analogues and other compounds. The true share with any hit is near 5.3%.
Mot1-301 SUMO – blocks SUMOylation pathway, rescuing yeast Mot1-301 growth. S. cerevisiae Mot1-301 growth rescue, ATP luminescence, 38.5C; percent above DMSO median, 100 means doubled. AID 2716. growth rescue, % at 18.8 µM. hit rate 1% among 320,000;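 active = every valid replicate shows activation above 250% relative to neutral control wells; inactive = the rest, any valid replicate at or below 250%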;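 note: OY570 slx delta 5 strain wells were the positive control but not used for scaling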
ALR inh – human ALR oxidase inhibition via reduced H2O2 | purified ALR, DTT oxidation, H2O2 HRP-luminol luminescence | inhibition, % (concentration not given with the values) | hit rate 3.8% among 290,000;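 active = mean replicate inhibition above about 79%, with every replicate also reaching it, limit read from the data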
Target sequence (P55789 whole entry, looked up): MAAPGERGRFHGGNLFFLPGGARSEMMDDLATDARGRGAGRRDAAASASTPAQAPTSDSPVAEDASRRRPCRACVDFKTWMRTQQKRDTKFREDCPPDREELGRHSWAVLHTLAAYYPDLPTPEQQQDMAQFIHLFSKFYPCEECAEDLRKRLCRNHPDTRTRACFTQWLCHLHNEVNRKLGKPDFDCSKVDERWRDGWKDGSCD
HIF act – HIF pathway transcriptional activation; U2OS HRE-luciferase reporter, luminescence; normalized: DMSO 0%, desferrioxamine 100%; hit rate 0.32% among 300,000; activation, % at 7.5 µM (by protocol); AID 1910;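 active = mean activation of at least 10% of the iron chelator positive control signal, with at least half of replicates also reaching 10%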
M18AAP inhibitor – blocks P. falciparum M18 aspartyl aminopeptidase | recombinant PfM18AAP, H-Glu-NHMec fluorogenic cleavage | inhibition, % at 7.35 µM | hit rate 1.2% among 290,000;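 active = inhibition above the campaign mean inhibition over all tested compounds plus 3 SD, cut at about 28% in these data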;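 note: 0% = plate median of test compound wells and 100% = 2 mM ZnCl2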
Active calls of the source: *; . = no result given; + = active, no number.

SMILES | Mot1-301 SUMO | ALR inh | HIF act | M18AAP inhibitor
O=C(NNC(=S)NCC1CCCO1)c1cc(Br)ccc1Cl (configuration not stated) | -7 | 22 | 1 | 10
Cn1cnc2cc(NCc3ccc(Cl)cc3)ccc21 | -16 | 94* | 4 | 6
CN(C)C=Nc1nonc1-c1ncn[nH]1 | -8 | -9 | 0 | 30*
Cn1ccnc1SCC(=O)Nc1ccc2c(c1)OCO2 | 0 | 90* | 0 | 10
Cn1c(CNc2ccccc2)nc2ccccc21 | -1 | 53 | 3 | -13
CC(=O)COC(=O)c1ccc2noc(-c3ccccc3)c2c1 | 31 | -3 | 2 | 30*
C=CCn1c(SCC(=O)N(CCO)CCO)nc2sc3c(c2c1=O)CCC3 | 395 | 36 | 0 | 0
CCCCOC(=O)n1c(=S)oc2cc(Cl)ccc21 | 39 | 53 | 2 | 0
CCCn1c(NCc2ccc3c(c2)OCO3)nc2ccccc21 | -28 | 96* | 0 | 1
Cc1nnc(SCC(=O)NNC(=O)C(C)C)[nH]c1=O | -9 | . | -1 | -1
CC(C)Nc1nc(-c2ccncc2)nc(-c2ccccc2)c1C#N | -20 | 4 | 0 | -4
Cc1cccn2c(CN3CCCC(c4ccccc4)C3)c(C(=O)N3CCOCC3)nc12 (configuration not stated) | 6 | -6 | 0 | 1
CC1CC(=O)Nc2ccccc2N1S(=O)(=O)c1ccc(F)cc1F (configuration not stated) | -1 | 11 | -1 | 4
Cc1ccc(NS(=O)(=O)c2cn(C)c(=O)n(C)c2=O)cc1C | -8 | . | 0 | 3
O=C(CSc1nc(NS(=O)(=O)c2ccccc2)cc(=O)[nH]1)Nc1ccc(Cl)cc1 | . | . | . | 5
CCOc1ccc(/C=N/Nc2nc(=O)[nH]nc2C)cc1OC | 3 | 0 | 0 | -1
CN(CC(=O)Nc1ccc(N2CCOCC2)cc1)C(=O)CSc1ccc(F)cc1 | 124 | 40 | 0 | .
Cc1ccc(-c2nc3cc(N)ccc3o2)cc1 | 35 | -8 | 0 | 0
COc1cccc(N2CCN(C(=O)c3cc(C)oc3C)CC2)c1 | 18 | 90* | . | .
O=C(CCc1ccc(CCC(=O)c2cccs2)s1)c1cccs1 | -7 | 92* | 1 | 2
CCCNC(=O)CSCc1nc(-c2ccc(SC)cc2)oc1C | 12 | 99* | 0 | 3
Oc1ccccc1N=Nc1ccccc1O | . | . | 202* | 11
O=C(O)c1ccc(-n2nc(C(F)(F)F)cc2-c2cccs2)cc1 | 281 | -4 | 0 | -3
Cc1ccc(NC(=O)c2cnccn2)c(C)c1 | 5 | -1 | 2 | 2
O=C(CSc1ccc(Cl)cc1)Nc1ccc(NC(=O)c2ccco2)cc1 | 2 | 100* | . | 3
SMILES | Mot1-301 SUMO | ALR inh | HIF act | M18AAP inhibitor
O=C(Nc1ccc(O)cc1)c1cccc(Oc2ccc([N+](=O)[O-])cc2)c1 | 2 | 99* | 1 | 1
COc1cc(/C=N/Nc2cccc3cccnc23)cc(OC)c1O | 28 | 36 | 2 | 30*
COc1cc(C2C(C#N)=C(N)Oc3cc(N(C)C)ccc32)cc2c1OCO2 (configuration not stated) | 293 | 7 | 1 | 30*
Nn1c(SCC(=O)Nc2ccc3c(c2)OCO3)nnc1-c1ccccc1 | -5 | -6 | 1 | 6
CCOc1ccccc1NC(=O)c1ccccc1-c1nc(-c2ccccc2OC)no1 | 0 | -5 | . | 3
Cc1cc(C)n(CCC(=O)N/N=C/c2c(O)ccc3ccccc23)n1 | 151 | . | 17* | 4
CCOc1cc(/C=C\c2nc(O)c([N+](=O)[O-])c(=O)[nH]2)ccc1OC(C)C | 227 | 7 | -6 | -10
Cc1ccc(-c2nc(CS(=O)CC(=O)NCc3ccc4c(c3)OCO4)c(C)o2)cc1 (configuration not stated) | -10 | 99* | 0 | 3
COc1ccc(-c2nc(C#N)c(N3CCN(C(=O)c4ccco4)CC3)o2)cc1OC | 3 | -1 | 11* | -9
O=C(O)C1CCN(c2ccc(S(=O)(=O)N3CCC(C(=O)O)CC3)cc2[N+](=O)[O-])CC1 | -13 | 0 | 0 | 8
Cc1ccccc1NCc1ccccc1O | -13 | 100* | 0 | -5
CC(C)N1CC(C(=O)Nc2ccccc2)CC1=O (configuration not stated) | 305* | 1 | 0 | 3
C=CCc1ccc(OCCCCCN2CCOCC2)c(OC)c1 | 276* | -6 | 0 | -8
CCn1c(CSc2nnc(-c3ccncc3)n2C)nc2cc(C(=O)O)ccc21 | 52 | -7 | 0 | -3
Cc1cccc(NC(=S)NN2CCOCC2)c1C | -3 | 3 | 0 | 7
CC(CCc1ccccc1)NC(=O)C1CCN(S(=O)(=O)N2CCOCC2)CC1 (configuration not stated) | -1 | -5 | -1 | -14
COc1cc(/C=C(/NC(C)=O)C(=O)O)cc(Cl)c1OCc1ccc(Br)cc1 | 3 | 95* | 0 | 3
Cc1cc(C)c2c(c1)-c1cc(C)nn1C(c1ccc3c(c1)OCO3)N2 (configuration not stated) | -7 | 11 | 0 | -10
CCn1c(SCc2ccc(F)cc2)nc2c(c1=O)SCC2 | -5 | 48 | -1 | -7
O=c1c2c3c(sc2[nH]c(=S)n1Cc1ccco1)CCC3 | 19 | 93* | 1 | 14
COc1cc(/C=C/C(=O)C2C(=O)C=C(C)OC2=O)cc(OC)c1O (configuration not stated) | 1 | 99* | 0 | 31*
CC1CCCN(CCCOc2ccc(Cl)cc2Br)C1 (configuration not stated) | 482* | -2 | 0 | -13
Cc1cc(C(=O)CSc2nc3ccccc3c(=O)n2C)c(C)n1Cc1ccc2c(c1)OCO2 | -15 | -13 | 0 | -13
Cc1occc1C(=O)NCCCCc1ccccc1 | 154 | 98* | 1 | 4
CCCC[n+]1c(C)sc2cc(OC)ccc21 | 76 | . | 0 | 24
SMILES | Mot1-301 SUMO | ALR inh | HIF act | M18AAP inhibitor
Cc1nc(C)c(-c2csc(Nc3ccc(F)cc3)n2)s1 | 23 | 94* | 5 | 4
CCN(CC)c1ccc(NC(=O)c2cncc(Br)c2)cc1 | -7 | 99* | 0 | -1
O=C(/C=C/c1ccccc1Cl)c1cccnc1 | 275* | 15 | 0 | 28*
COc1ccc(CNS(=O)(=O)c2c(C(=O)N3CCCCC3)c(C)n(C)c2C)cc1 | -28 | -2 | 0 | -1
O=C(O)c1ccc(CNC(=O)c2ccc3c(c2)C(=O)N(Cc2cccnc2)C3=O)cc1 | 1 | -5 | . | -7
COc1cccc(N2CCN(C(=S)NCc3ccco3)CC2)c1 | -5 | 87* | -1 | 14
O=c1c(Cl)c(N2CCN(c3ccc(F)cc3)CC2)cnn1C12CC3CC(CC(C3)C1)C2 | -3 | 77* | 0 | 1
